SMILES strings stand for the structures. Calls of active or inactive are those of the source.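 Rule for the calls, unless noted: active = fluorescence slope higher than the sample average by over 3 SD (cut at about -0.22 in these data, passing the limit was not always enough); inactive = the rest.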

These results are taken from PubChem BioAssay.

A short description of assay [1]: inhibitors of TNFa-induced NFkB p65 translocation, primary screen, imaging, HUVEC, MLSMR starter and 10KST1 sets (AID 438;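 active = inhibition above 20% together with a positive visual image hit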;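 note: compound added about 3h40 before a 20 min TNFalpha stimulation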;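 for inhibition: signal is the nuclear over cytoplasmic p65 intensity ratio per well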). Particulars: HUVEC TNFa-induced p65 nuclear translocation; cell count: measured here: nuclei count (cytotoxicity indicator), at 2.08 µM; inhibition: at 2 µM, stronger effect = higher value, 0% TNFa-plus-vehicle, 100% no-TNFa wells.
Assay [2] can be described thus: reduction of polyQ htt aggregates in cells – imaging, exon1htt(103Q)mCFP cells, high-content imaging, primary screen (AID 483;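 active = visual image review flags a hit and inhibition of aggregation exceeds 20%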;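 note: compound exposure lasted 3 days before fixation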;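 for nuclei count: percent of the per-plate median nuclei count of sample wells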). Particulars: exon1htt(103Q)mCFP cell line, aggregate imaging, at 2 µM; inhibition of aggregation: stronger effect = higher value; nuclei count: measured here: cell count, toxicity.
A short description of assay [3]: endothelial E-selectin expression blockers – imaging, HUVEC, immunofluorescence, MLSMR starter and 10KST1 sets, primary screen (AID 487;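 active = visually confirmed hit in the image check and inhibition above 20%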;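 for inhibition: signal is fraction of cell area covered by stained E-selectin grains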;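 for nuclei count: 100% = median nuclei count of all wells on the same plate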). The note with it: HUVEC TNFalpha-induced E-selectin immunofluorescence imaging, at 2 µM; inhibition: stronger effect = higher value; nuclei count: measured here: cell number, toxicity.
The target of assay [4] is Voltage-gated potassium channel subunit beta-2 (Rattus norvegicus) (UniProt P62483). Kind of assay: inhibitors of rat Kvbeta2 reductase activity – biochemical, NADPH fluorescence, primary screen (AID 622).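 Note: slope of raw intensity against log time taken from 70 to 1610 s.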 Particulars: recombinant KvBeta, 4-cyanobenzaldehyde reduction, at 10 µM, stronger effect = higher value.
Assay [5] shares this target. Kind of assay: enhancers of rat Kvbeta2 NADPH turnover – biochemical, NADPH fluorescence, primary screen (AID 623;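 active = NADPH fluorescence slope more negative than the mean of all samples by about 3 SD, 99.7% confidence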;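 note: fluorescence intensity change per second fitted from 20 to 320 s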). The note with it: Recombinant KvBeta, NADPH fluorescence decrease slope, 10 min; at 10 µM; stronger effect = lower value.
For assay [6], the target named is Alpha-2C adrenergic receptor (Homo sapiens) (UniProt P18825). The assay can be described thus: compounds altering alpha2C-coupled GIRK flux – cell-based, HEK293 alpha2C/GIRK1/2, thallium flux, primary screen (AID 624;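 active = fluorescence slope after compound addition differing from the mean of all screened samples at 99.7% confidence, in either direction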;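 note: slope of fluorescence ratio to pre-addition baseline per second over 15 to 24 s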). The note with it: thallium flux BTC fluorescence, at 10 µM, actives lie on both sides.
The nature of assay [7]: blockers of RIG-like receptor reporter activation – cell-based, Sendai virus stimulus, luciferase, 10K MLSCN set, TLR/RLR signaling modifier project, primary screen (AID 602276;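 active = inhibition at or above 50% at 10 µM; inactive = inhibition below 50%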;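 note: firefly luciferase from ISG56 promoter only with Renilla not read in this screen; 0% = Sendai virus plus DMSO and 100% = medium plus DMSO without virus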). The note with it: HEK293 RL24 IRF3 luciferase reporter, at 10 µM, stronger effect = higher value.
A short description of assay [8]: TLR3 IRF3 reporter activation blockers – cell-based, poly I:C stimulus, luciferase, 10K MLSCN set, primary screen (AID 602277;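 active = inhibition of the reporter signal at or above 50%; inactive = inhibition below 50%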). Particulars: HEK293-TLR3 RL24 IRF3 luciferase reporter, at 10 µM, stronger effect = higher value.

Alpha-2C adrenergic receptor (Homo sapiens), sequence (P18825 whole entry, looked up): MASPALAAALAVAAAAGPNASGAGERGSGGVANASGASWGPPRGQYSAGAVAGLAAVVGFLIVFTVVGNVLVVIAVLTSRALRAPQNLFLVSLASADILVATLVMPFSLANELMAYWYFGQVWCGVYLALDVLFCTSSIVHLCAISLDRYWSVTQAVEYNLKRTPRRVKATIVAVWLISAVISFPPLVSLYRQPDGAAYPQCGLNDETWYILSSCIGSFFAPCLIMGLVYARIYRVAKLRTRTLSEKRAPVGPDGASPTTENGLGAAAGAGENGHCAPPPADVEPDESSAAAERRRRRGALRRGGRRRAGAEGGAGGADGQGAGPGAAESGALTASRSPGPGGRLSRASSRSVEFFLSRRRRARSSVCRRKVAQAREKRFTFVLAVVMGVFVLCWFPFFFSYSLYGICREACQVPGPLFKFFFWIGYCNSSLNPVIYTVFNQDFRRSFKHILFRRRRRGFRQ
Voltage-gated potassium channel subunit beta-2 (Rattus norvegicus), sequence (P62483 whole entry, looked up): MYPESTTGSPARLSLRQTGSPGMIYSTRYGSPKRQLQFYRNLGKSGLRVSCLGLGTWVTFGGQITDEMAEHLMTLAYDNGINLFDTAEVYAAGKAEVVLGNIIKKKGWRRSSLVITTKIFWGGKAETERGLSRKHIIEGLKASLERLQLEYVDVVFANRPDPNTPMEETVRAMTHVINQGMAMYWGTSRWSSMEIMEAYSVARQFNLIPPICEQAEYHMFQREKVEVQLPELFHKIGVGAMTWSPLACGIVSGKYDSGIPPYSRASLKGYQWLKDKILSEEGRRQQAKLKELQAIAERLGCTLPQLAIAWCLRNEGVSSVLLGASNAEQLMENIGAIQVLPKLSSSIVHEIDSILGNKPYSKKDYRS

With `COC(=O)CSc1cc(C)nc(NC(C)=O)n1`, the cell count in assay [1] came to 703. Also, the inhibition is 11% (inactive) in assay [1], -5.3% (inactive) in assay [3], 6.12% (inactive) in assay [7] and 17.7% (inactive) in assay [8]. Besides, the inhibition of aggregation in assay [2] is -16.4% (inactive). Also, the nuclei count in assay [2] came out at 98.3%; in assay [3] it was 110%. Besides, the fluorescence slope in assay [4] is -0.586 (inactive). Further, the NADPH fluorescence slope in assay [5] was -4.5e-05 (inactive). In addition, the slope in assay [6] is 0.0055 (inactive).
Turning to `CCC1(C)Cc2c(C#N)c(N)n(N)c(=S)c2CO1` (centres undefined), in assay [1], the cell count is 795. In addition, the inhibition is 1.1% (inactive) in assay [1], -97% (inactive) in assay [3], 9.11% (inactive) in assay [7] and 22.9% (inactive) in assay [8]. Besides, the inhibition of aggregation in assay [2] is -11.2% (inactive). Besides, the nuclei count in assay [2] worked out at 97.6%; in assay [3], 106%. Besides, the fluorescence slope in assay [4] was -0.422 (inactive). The NADPH fluorescence slope in assay [5] is -4.6e-05 (inactive). In addition, the slope in assay [6] is 0.00514 (inactive).
For `CCOc1cc(C(=O)Nc2c3c(nn2C(C)(C)C)CS(=O)C3)cc(OCC)c1OCC` (centres undefined), the cell count in assay [1] is 525. For the same compound, the inhibition in assay [1] is -16.3% (inactive); in assay [3] it was 16.3% (inactive); in assay [7] it was 6.91% (inactive); in assay [8], 3.04% (inactive). Moreover, the inhibition of aggregation in assay [2] is -15.3% (inactive). The nuclei count came to 109% in assay [2] and 122% in assay [3]. For the same compound, in assay [4], the fluorescence slope was -0.545 (inactive). Moreover, the NADPH fluorescence slope in assay [5] is 2.6e-05 (inactive). Also, in assay [6], the slope was 0.00616 (inactive).
In the case of `O=C(NC1CCCCC1)c1ccc(S(=O)(=O)N2CCCCC2)cc1`, the cell count in assay [1] is 392. The inhibition in assay [1] was 2.1% (inactive); in assay [3], -49.2% (inactive); in assay [7] it was -18.3% (inactive); in assay [8], -7.9% (inactive). Also, the inhibition of aggregation in assay [2] was 5.8% (inactive). The figures for the nuclei count in assay [2] and in assay [3] were 96.4% and 119%, respectively. Further, the fluorescence slope in assay [4] is -0.588 (inactive). Besides, the NADPH fluorescence slope in assay [5] is 1.4e-05 (inactive). The slope in assay [6] was 0.00499 (inactive).
With `CC1NC(=O)NC1CCCCCC(=O)NCCc1ccccc1` (centres undefined), the cell count in assay [1] amounted to 391. Also, the inhibition in assay [1] is 7.3% (inactive); in assay [3], -86.2% (inactive); in assay [7], 5.75% (inactive); in assay [8], 15.3% (inactive). In assay [2], the inhibition of aggregation was 7.5% (inactive). For the same compound, the nuclei count in assay [2] worked out at 110%; in assay [3] it was 113%. Further, in assay [4], the fluorescence slope was -0.441 (inactive). The NADPH fluorescence slope in assay [5] is -1.4e-05 (inactive). For the same compound, the slope in assay [6] is 0.006 (inactive).
Consider `CCCCSc1cc(C)nc2ncnn12`, for which the cell count in assay [1] was found to be 416. In addition, the inhibition in assay [1] was -4% (inactive); in assay [3], 12.1% (inactive); in assay [7], -10.9% (inactive); in assay [8] it was 9.98% (inactive). For the same compound, the inhibition of aggregation in assay [2] was -3.2% (inactive). For the same compound, the nuclei count in assay [2] came out at 117%; in assay [3] it was 119%. In addition, the fluorescence slope in assay [4] is -0.492 (inactive). Moreover, the NADPH fluorescence slope in assay [5] is 3.1e-05 (inactive). In assay [6], the slope is 0.00349 (inactive).
In the case of `CC(C)C(NC(=O)OCc1ccccc1)C(=O)OCC(=O)NCc1ccco1` (centres undefined), the cell count in assay [1] was 511. The inhibition in assay [1] is -2.9% (inactive); in assay [3], 7.4% (inactive); in assay [7], 0.314% (inactive); in assay [8] it was 5.27% (inactive). Also, the inhibition of aggregation in assay [2] was -14.8% (inactive). Moreover, the nuclei count in assay [2] is 114%; in assay [3] it was 119%. The fluorescence slope in assay [4] was -0.366 (inactive). The NADPH fluorescence slope in assay [5] is 2.2e-05 (inactive). Further, in assay [6], the slope is 0.00253 (inactive).
In the case of `COc1ccc(-n2c(=O)[nH]cc(C(=O)Nc3ccc(NC(C)=O)cc3)c2=O)cc1`, in assay [1], the cell count is 233. The inhibition in assay [1] was 7% (inactive); in assay [3], 30.3% (inactive); in assay [7] it was 9.68% (inactive); in assay [8], 24.1% (inactive). Besides, the inhibition of aggregation in assay [2] was 22.1% (inactive). Moreover, the nuclei count in assay [2] is 49.8%; in assay [3], 85.4%. In addition, the fluorescence slope in assay [4] is -0.629 (inactive). In assay [5], the NADPH fluorescence slope is 9.9e-06 (inactive). In addition, the slope in assay [6] is 0.0073 (inactive).
Consider `COc1cccc(-c2nc(CSCC(=O)N3CCc4ccccc43)c(C)o2)c1`, for which the cell count in assay [1] came to 326. Besides, the inhibition in assay [1] was 8.5% (inactive); in assay [3], 22.5% (inactive); in assay [7], -10.3% (inactive); in assay [8], -34.4% (inactive). Moreover, the inhibition of aggregation in assay [2] is -5.9% (inactive). Besides, the nuclei count in assay [2] and in assay [3] was 108% throughout. In addition, in assay [4], the fluorescence slope is -0.432 (inactive). Moreover, the NADPH fluorescence slope in assay [5] is 2.9e-06 (inactive). In addition, in assay [6], the slope was 0.00374 (inactive).
Turning to `Cn1c(=O)oc2cc(S(=O)(=O)N3CCN(c4ccccn4)CC3)ccc21`, the cell count in assay [1] is 826. Also, the inhibition is 8% (inactive) in assay [1], -36.5% (inactive) in assay [3], 15% (inactive) in assay [7] and 31.2% (inactive) in assay [8]. Moreover, the inhibition of aggregation in assay [2] was 24.1% (inactive). The values for the nuclei count in assay [2] and in assay [3] were 116% and 117%, respectively. The fluorescence slope in assay [4] is -0.577 (inactive). In addition, the NADPH fluorescence slope in assay [5] is -4.3e-05 (inactive). For the same compound, in assay [6], the slope was 0.00702 (inactive).
As to `O=C(CSCc1ccc(F)cc1)NC1CCCC1`, the cell count in assay [1] was found to be 750. The inhibition in assay [1] was -2.8% (inactive); in assay [3] it was 33% (inactive); in assay [7], -26.1% (inactive); in assay [8], -75.4% (inactive). The inhibition of aggregation in assay [2] is 12.7% (inactive). Further, the nuclei count in assay [2] was determined as 101%; in assay [3] it was 93.5%. Besides, the fluorescence slope in assay [4] is -0.493 (inactive). The NADPH fluorescence slope in assay [5] is -5.3e-05 (inactive). Moreover, the slope in assay [6] is 0.00649 (inactive).
For the compound `COCCN(C(=O)c1csnn1)C(C(=O)NC(C)(C)C)c1cccc(OC)c1` (centres undefined), the cell count in assay [1] came out at 684. The inhibition is -1.7% (inactive) in assay [1], 0.2% (inactive) in assay [3], 17% (inactive) in assay [7] and 14.6% (inactive) in assay [8]. Also, in assay [2], the inhibition of aggregation was -26.8% (inactive). Also, the results for the nuclei count in assay [2] and in assay [3] were 76.2% and 102%, respectively. The fluorescence slope in assay [4] is -0.515 (inactive). The NADPH fluorescence slope in assay [5] is -2.6e-05 (inactive). Moreover, the slope in assay [6] was 0.00595 (inactive).
Consider `O=C(Cn1ncc2c1-c1ccccc1OC2)N1CCc2ccccc21`, for which, in assay [1], the cell count is 678. Moreover, the inhibition in assay [1] is 4.4% (inactive); in assay [3], 4.3% (inactive); in assay [7], 5.8% (inactive); in assay [8], 1.51% (inactive). In addition, the inhibition of aggregation in assay [2] is 10.6% (inactive). Besides, the nuclei count in assay [2] is 84.5%; in assay [3], 108%. For the same compound, the fluorescence slope in assay [4] is -0.587 (inactive). Besides, the NADPH fluorescence slope in assay [5] was 6e-06 (inactive). Besides, the slope in assay [6] was 0.00757 (inactive).
For `CCn1c(SCC(=O)Nc2cc(C)ccc2C)nc2c(c1=O)SC(C)C2` (centres undefined), the cell count in assay [1] worked out at 680. Besides, the inhibition in assay [1] was -8.2% (inactive); in assay [3] it was -39.2% (inactive); in assay [7], -13.9% (inactive); in assay [8], 2.03% (inactive). Moreover, the inhibition of aggregation in assay [2] is -17.3% (inactive). Further, the nuclei count came to 98% in assay [2] and 110% in assay [3]. In addition, the fluorescence slope in assay [4] was -0.584 (inactive). In addition, in assay [5], the NADPH fluorescence slope is -2.9e-05 (inactive). Besides, the slope in assay [6] is 0.0063 (inactive).
